The values that follow come from PubChem BioAssay AID932 (The Scripps Research Institute Molecular Screening Center, 2007).

Molecules are shown by their SMILES. Hit rate of the full screen: of about 200,000 compounds, about 5,100 (2.5%) were called active.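 The calls were made as follows: active = activation above the screen-wide mean activation plus 3 SD (cut at about 130% in these data); inactive = the rest.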 The list comes from a sample in which actives are over-represented; it also holds similar structures and randomly drawn compounds. Where a SMILES comes first, the peptide text is derived from it. [ ]: non-standard residue; d: D form. ξ: configuration not given here. ξM = CSCCC(N)C(=O)O

This test is described as follows: potentiators of IFN-gamma driven STAT1 reporter – cell-based, HTS, luciferase reporter, primary screen (AID 932).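 Also: raw ratio to IFN-gamma control signal so 100% means no change and 0% no light.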 The following applies: NIH 3T3 STAT1-luciferase reporter, luminescence, at 5.5 µM, hits give high values, 100% = IFN-gamma alone, no compound. (A reporter such as luciferase makes a cellular process visible.)
With `CC(C)(C)NC(=O)CN1CCC(NC(=O)C23CC4CC(CC(C4)C2)C3)CC1`, the activation (% of control) was 96.5% (inactive).
As to `COc1ccccc1N1CCN(C(=O)c2cc(-c3ccc(Br)cc3)on2)CC1`, the activation (% of control) is 99.6% (inactive).
Then `O=C(Nc1ccc(-c2nnc(-c3ccccc3)o2)cc1)C1CCCO1` (stereo not drawn), with 168% (active); and `COc1ccc(/C=C2/SC(=O)N(CCCCCC(=O)Nc3ccccc3C(=O)O)C2=S)cc1`, with 102% (inactive).
Then `Cc1ccc(OCC(=O)NC(C)c2ccccc2)c([N+](=O)[O-])n1` (stereo not drawn), with 117% (inactive); and `COc1ccc(-n2cc(CN(C)Cc3n[nH]c(=O)[nH]3)c(-c3cccc(F)c3)n2)cc1`, with 104% (inactive).
With `CN1C(=O)c2ccc(NC(=O)C3CCCCC3)cc2C1=O`, the activation (% of control) was 99.6% (inactive).
Turning to `O=C(/C=C/NCc1ccc(F)cc1)c1ccccc1`, the activation (% of control) was 117% (inactive).
Then `O=C(Nc1cccc(O)c1)c1ccc(C(=O)c2ccccc2)o1`, with 113% (inactive); and `Cc1nn(-c2ccccc2)c2c1C(c1cccc([N+](=O)[O-])c1)N(c1ccccc1)C(=O)N2` (stereo not drawn), with 97.4% (inactive); and `Cc1occc1C(=O)NNC(=S)NCC(C)C`, with 102% (inactive).
On to `CN(C)CCCCCN(C)Cc1cc2ccccc2o1`, for which the activation (% of control) was 91.6% (inactive).
Turning to `COc1ccc2nc(Nc3nc(-c4cc5ccccc5oc4=O)cs3)sc2c1`, the activation (% of control) was 103% (inactive).
For the compound `O=C(/C=C/c1ccco1)Nc1ccc(Oc2ccccc2)cc1`, the activation (% of control) was 134% (active).
Then `O=C(OCC(=O)c1c[nH]c2ccccc12)c1cccc(O)c1`, with 93.7% (inactive); and `COCc1ccc(C(=O)N2CCc3c([nH]c4ccccc34)C2c2ccccn2)s1` (stereo not drawn), with 94% (inactive).
`COc1ccc(-n2cnc3cc(C(=O)NC4CCCC4)ccc32)cc1`: the activation (% of control) is 110% (inactive).
Then `CCOC(=O)CCNC(=O)N1CCCC(C(=O)c2ccccc2SC)C1` (stereo not drawn), with 92.5% (inactive); and `Nc1ccc(-c2nnc(-c3ccc(-c4ccccc4)cc3)o2)cc1`, with 139% (active); and `O=C(O)CCCCCNc1ncnc2ccc(Br)cc12`, with 104% (inactive).
Then `CC(C)(C)C1CCC(=NNC(=O)c2ccc(Br)o2)CC1` (stereo not drawn), with 121% (inactive).
Then `CN(C(=O)CSc1nncc2ccccc12)C1CCCCC1`, with 131% (active); and `COc1ccccc1C(=O)CSc1cccc[n+]1[O-]`, with 105% (inactive).
As to `Cc1c(C(=O)NCc2ccccc2)cnn1-c1ccccc1`, the activation (% of control) is 101% (inactive).
To `CC1CCN(S(=O)(=O)c2ccc3ncn(CC(=O)N(C)C4CCCCC4)c(=O)c3c2)CC1` belongs 100% (inactive).
For `COc1ccc(-c2csc(N3CCN(Cc4ccc5c(c4)OCO5)CC3)n2)cc1`, the activation (% of control) is 101% (inactive).
On to `COc1cc(C)c(Cl)cc1S(=O)(=O)n1ccnc1`, for which the activation (% of control) is 92.5% (inactive).
To `N/C(=N\OC(=O)Cc1ccc([N+](=O)[O-])cc1)c1ccccn1` belongs 139% (active); to `O=C(NCc1ccccn1)c1cc(Br)ccc1Cl`, 104% (inactive); to `CC(=O)Nc1ccc(CN2CCN(Cc3ccc(F)c(F)c3)C(CCO)C2)cc1` (stereo not drawn), 100% (inactive).
Turning to `COc1cccc(/C=C/C(=O)Nc2ccc3c(c2)OCCO3)c1`, the activation (% of control) is 129% (active).
`C#CCOCCOCCOCCNc1nc(N2CCN(C(=O)C(Cc3ccc(O)cc3)n3cc(C(N)CC(C)C)nn3)CC2)nc(N2CCN(C(=O)C(Cc3ccc(O)cc3)n3cc(C(N)C(C)CC)nn3)CC2)n1` (stereo not drawn): the activation (% of control) is 109% (inactive).
Then `CC(C)c1ccc(NC(=O)NC2CCCCC2)cc1`, with 180% (active).
Regarding `Cc1cc2nc(SCCN3CCOCC3)[nH]c2cc1C`, the activation (% of control) was 152% (active).
In the case of `CC(=O)c1cc(C#N)c(SCC(=O)Nc2nccs2)nc1C`, the activation (% of control) was 108% (inactive).
In the case of `CCCCOC(=O)c1[nH]c(C)c(C(=O)OC)c1C`, the activation (% of control) is 134% (active).
Then `CNC(=O)c1ccc(NC(=O)c2cccc(C(F)(F)F)c2)cc1`, with 98.4% (inactive).
For `Cn1nnc2cc(C(=O)NCCC3=CCCCC3)ccc21`, the activation (% of control) was 153% (active).
Consider `Cc1ccccc1Nc1nc(N)nc(CSc2ccccc2)n1`, for which the activation (% of control) is 183% (active).
Then `Cc1ccccc1NC(=S)NNC(=O)c1cccc(Br)c1`, with 104% (inactive); and `CCn1nc(C)c(CN2CCN(Cc3ccc(OC)c(C)c3C)C(CCO)C2)c1C` (stereo not drawn), with 98.9% (inactive); and `C#CCSc1nnc(-c2sc3ccccc3c2Cl)o1`, with 140% (active).
For `Cc1c(C(=O)Nc2cccc(-c3nnc4n3CCCCC4)c2)oc2ccccc12`, the activation (% of control) was 104% (inactive).
Take `CC(Nc1nc(N2CCN(CCO)CC2)nc2ccccc12)c1ccccc1` (stereo not drawn): the activation (% of control) is 106% (inactive).
Turning to `CCc1nnc(NS(=O)(=O)c2ccc(NC(=S)NC(=O)c3cccs3)cc2)s1`, the activation (% of control) was 109% (inactive).
With `Cc1noc(NS(=O)(=O)c2ccc(N/C=C/C(=O)c3ccccc3)cc2)c1C`, the activation (% of control) is 113% (inactive).
To `O=C(OCc1ccc([N+](=O)[O-])cc1)c1ccccn1` belongs 95.9% (inactive); to `Cc1noc(C)c1CCC(=O)O`, 95.1% (inactive).
Turning to `O=C(CSc1nnc(-c2ccco2)n1Cc1ccccc1)NC(=O)NCc1ccco1`, the activation (% of control) is 101% (inactive).
With `CC(O)CNCCOc1cccc(Oc2ccccc2)c1` (stereo not drawn), the activation (% of control) is 102% (inactive).
With `Nc1ccc(SCCN2C(=O)c3ccccc3C2=O)cc1`, the activation (% of control) was 129% (active).
Then `Cc1cccc2c1N(CCOc1ccccc1)C(=O)C2=O`, with 99% (inactive); and `Cc1cc(C)n2nc(C(=O)N3CCN(Cc4ccc5c(c4)OCO5)CC3)nc2n1`, with 108% (inactive); and `CN(CCC1CCOCC1)Cc1cn[nH]c1-c1ccc(-c2ccccc2)cc1`, with 115% (inactive).
Then `Cc1cccc(N2CCN(S(=O)(=O)c3ccc4[nH]c(=O)c(=O)[nH]c4c3)CC2C)c1` (stereo not drawn), with 99.2% (inactive).
To `CC(C)(C)NC(=O)NC(=O)COC(=O)C1(C)CC1(Cl)Cl` (stereo not drawn) belongs 104% (inactive); to `Cc1nnc(SCC2=C(C(=O)O)N3C(=O)C(NC(=O)Cn4nc(C)c(Cl)c4C)C3SC2)s1` (stereo not drawn), 99.2% (inactive); to `Cc1nc(-c2ccccc2)sc1C(=O)/C=C/N(C)C`, 147% (active).
On to `COc1cccc(-n2nc(C(=O)N3CCN(Cc4ccccc4)CC3)c3ccccc3c2=O)c1`, for which the activation (% of control) was 99.9% (inactive).
Then `Cc1ccnc(NC(=O)c2ccco2)n1`, with 101% (inactive); and `Cc1cc(=O)oc(C)c1C(=O)N1CCCCC1`, with 104% (inactive).
Regarding `COc1ccc(NC(=O)c2ccc(C#CC(C)(C)O)cc2)cc1`, the activation (% of control) is 106% (inactive).
For `Cc1ccc(N=Cc2c(O)n(-c3nccs3)c(=O)c3ccccc23)c(C)c1`, the activation (% of control) is 105% (inactive).
For the compound `ClC1(Cl)CC1CSc1ncn[nH]1` (stereo not drawn), the activation (% of control) is 102% (inactive).
Then `Fc1ccc2nc(N3CCCCC3)sc2c1`, with 147% (active); and `COc1cc(N=Cc2c(O)[nH]c3ccccc23)cc(OC)c1OC`, with 115% (inactive); and `Cc1ccc(-n2c(SCC(=O)N3c4ccccc4Sc4ccccc43)nnc2-c2ccncc2)cc1`, with 109% (inactive).
Then `COc1ccc(C2Nc3ccccc3C(=O)N2c2ccc(Cl)cc2)cc1Cn1cc([N+](=O)[O-])cn1` (stereo not drawn), with 181% (active); and `O=C(c1cccc2ccccc12)N1CCN(c2ccccc2F)CC1`, with 101% (inactive); and `Cc1ccccc1-c1nc(C#N)c(NCc2ccco2)o1`, with 98.1% (inactive).
For the compound `CN(c1ccc(C(=O)NCCC2=CCCCC2)cc1)S(C)(=O)=O`, the activation (% of control) was 158% (active).
Then `COc1cc(SC)ccc1C(=O)Nc1cc(C)ccn1`, with 102% (inactive); and `COc1ccc(C=Nc2cccc3ncccc23)cc1`, with 99.7% (inactive).
Then `N#CCC(=O)N/N=C/c1ccc(SCC(=O)Nc2ccccc2)o1`, with 108% (inactive).
To `O=C(COc1ccccc1[N+](=O)[O-])NC1CC1` belongs 92.9% (inactive); to `Nc1nnnn1CC(=O)N/N=C/c1ccc(-c2cccc(Cl)c2)o1`, 94.7% (inactive); to `O=C(Cn1nnc(-c2ccccc2)n1)NCc1ccccc1`, 100% (inactive).
Turning to `O=C(Nc1cc2ccccc2oc1=O)C1CCCCC1`, the activation (% of control) was 149% (active).
With `CC(=O)Nc1ccc(S(=O)(=O)NC2(C(F)(F)F)C(=O)Nc3c2c(=O)[nH]c(=O)n3Cc2ccccc2)cc1` (stereo not drawn), the activation (% of control) was 108% (inactive).
Then `Fc1cccc(Cl)c1CSc1ccc(-c2ccco2)nn1`, with 126% (inactive).
In the case of `Cc1ccc(Nc2nc(-c3ccc(O)cc3O)cs2)nc1`, the activation (% of control) is 143% (active).
Then `O=C(C1=C[C@H](c2coc3ccccc3c2=O)C[C@H](OCc2ccc(CO)cc2)O1)N1CCOCC1`, with 102% (inactive); and `CCOC(=O)C1CCCN(C(=O)COc2ccc(N(C)S(=O)(=O)c3ccc(C)cc3)cc2)C1` (stereo not drawn), with 102% (inactive); and `Cc1ccc(C(=O)/C=C/Nc2ccc(S(=O)(=O)Nc3onc(C)c3C)cc2)cc1`, with 142% (active).
Then `COc1ccc(/C=N/NC(=O)C(C)N(c2ccc(OC)cc2)S(C)(=O)=O)cc1` (stereo not drawn), with 100% (inactive).
Take `Fc1ccc2nc(Nc3nc4c(s3)CCCC4)sc2c1`: the activation (% of control) is 162% (active).
`COc1ccc(C(=O)Nc2nncs2)c(OC)c1`: the activation (% of control) was 131% (active).
To `CCOC(=O)c1cccc(NC(=O)CCOc2ccccc2)c1` belongs 97.3% (inactive); to `CC(C)N1CCC(NC(=O)Nc2ccccc2)CC1`, 95.4% (inactive); to `COc1ccc(CCNc2nc(-c3cccc(NC(C)=O)c3)cs2)cc1OC`, 88.5% (inactive).
To `O=C(CSc1ccsc1[N+](=O)[O-])N1CCCCC1` belongs 94.8% (inactive); to `COc1ccc2c(c1)CCc1c(C(=O)N3CCc4ccccc4C3)noc1-2`, 96.8% (inactive); to `COC(=O)CNC(=O)C(CCSC)NC(C)=O` (stereo not drawn) (Ac-[ξM]-Gly-OMe), 99.5% (inactive).
On to `Cc1cccc(-n2ncc3c(N4CCc5ccccc54)ncnc32)c1`, for which the activation (% of control) was 113% (inactive).
Consider `Cc1ccc(OCCOCCOc2ccc(Br)cc2/C=N\NC(=O)c2ccncc2)cc1`, for which the activation (% of control) is 102% (inactive).
As for `CC(=O)c1cccc(CN2CCC(CO)(Cc3ccccc3)CC2)c1`, the activation (% of control) was 96% (inactive).
For `CC(C)C(=O)OCC(=O)Nc1ccc2c(c1)CCC2`, the activation (% of control) is 101% (inactive).
Then `O=C(Nc1ccc(Sc2ccc(Br)cc2)cc1)c1ccco1`, with 93.9% (inactive); and `CCOc1ccc(C(C)=O)cc1COC(=O)c1cnc(Cl)c(Cl)c1`, with 101% (inactive).
Then `CCc1ccc(/C=C2\SC(N3CCOCC3)=NC2=O)cc1`, with 103% (inactive); and `Cc1ccc(OCc2nnc(SC3CCc4ccccc4C3=O)n2C)cc1` (stereo not drawn), with 105% (inactive); and `CC(=O)Nc1ccc(Nc2c3ccccc3nc3ccccc23)cc1`, with 137% (active).
To `O=S(=O)(NCCc1ccc(F)cc1)c1cccc2cccnc12` belongs 102% (inactive).
